Among all 5,500 compounds or so, about 2,000 (36%) were called active. Not shown: some 18% with an inconclusive outcome. The list shows a part of the results. Values without a mark were called inactive. No stated cut-off is given here; in the data, active means normalized growth mostly below about 0.91 (no sharp cut-off); inconclusive means no clear call, values can overlap the other calls; inactive means mostly above about 0.92.
Test: chemical genetic growth profiling, strain panel (AID 1159580);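 further: tested at 20 µM; growth read once vehicle control cultures reached saturation at 30 °C; 1 = growth at the plate median or of vehicle wells; lower values mean less growth of the strain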
Conditions: S. cerevisiae deletion strains, growth OD

**Q.** Which normalized growth (locus YBR021W, strain FUR4, hits give low values) does the source give for `COc1ccc(-c2cc(=O)c3c(O)c(OC)c(OC)cc3o2)cc1O` here?
**A.** 0.907

**Q.** And the normalized growth (locus YBR229C, strain ROT2, hits give low values)?
**A.** 1.01

**Q.** And the normalized growth (locus YCL029C, strain bik1, hits give low values)?
**A.** 0.937

**Q.** What about the normalized growth (locus YDL035C, strain GPR1, hits give low values) of the same molecule?
**A.** 0.929

**Q.** And the normalized growth (locus YDL074C, strain BRE1, hits give low values)?
**A.** 0.878

**Q.** And the normalized growth (locus YDL101C, strain DUN1, hits give low values)?
**A.** 0.997

**Q.** And the normalized growth (locus YDL134C, strain PPH21, hits give low values)?
**A.** 1

**Q.** And the normalized growth (locus YDL185W, strain tfp1, hits give low values)?
**A.** 0.96

**Q.** What about the normalized growth (locus YDL192W, strain arf1, hits give low values) of the same molecule?
**A.** 0.951

**Q.** And the normalized growth (locus YDR101C, strain arx1, hits give low values)?
**A.** 0.926

**Q.** And the normalized growth (locus YDR150W, strain NUM1, hits give low values)?
**A.** 0.997

**Q.** And the normalized growth (locus YDR162C, strain NBP2, hits give low values)?
**A.** 1

**Q.** And the normalized growth (locus YDR318W, strain mcm21, hits give low values)?
**A.** 0.99

**Q.** What about the normalized growth (locus YDR388W, hits give low values) of the same molecule?
**A.** 0.99

**Q.** And the normalized growth (locus YDR502C, strain sam2, hits give low values)?
**A.** 0.953

**Q.** What about the normalized growth (locus YEL061C, strain CIN8, hits give low values) of the same molecule?
**A.** 1

**Q.** And the normalized growth (locus YER110C, hits give low values)?
**A.** 0.974

**Q.** And the normalized growth (locus YER155C, strain BEM2, hits give low values)?
**A.** 1.01

**Q.** And the normalized growth (locus YER167W, strain BCK2, hits give low values)?
**A.** 0.979

**Q.** And the normalized growth (locus YGL078C, strain dbp3, hits give low values)?
**A.** 0.944

**Q.** What about the normalized growth (locus YGL086W, strain mad1, hits give low values) of the same molecule?
**A.** 0.935

**Q.** And the normalized growth (locus YGL248W, strain PDE1, hits give low values)?
**A.** 0.993

**Q.** What about the normalized growth (locus YGR078C, strain PAC10, hits give low values) of the same molecule?
**A.** 0.969

**Q.** And the normalized growth (locus YGR135W, strain pre9, hits give low values)?
**A.** 0.971

**Q.** What about the normalized growth (locus YGR229C, strain SMI1, hits give low values) of the same molecule?
**A.** 0.893

**Q.** What about the normalized growth (locus YGR252W, strain gcn5, hits give low values) of the same molecule?
**A.** 0.994

**Q.** What about the normalized growth (locus YHR030C, strain SLT2, hits give low values) of the same molecule?
**A.** 0.998

**Q.** And the normalized growth (locus YHR079C, strain IRE1 (second series), hits give low values)?
**A.** 0.978

**Q.** What about the normalized growth (locus YHR094C, strain hxt1, hits give low values) of the same molecule?
**A.** 0.995

**Q.** And the normalized growth (locus YHR129C, strain ARP1, hits give low values)?
**A.** 0.978

**Q.** What about the normalized growth (locus YHR200W, strain rpn10, hits give low values) of the same molecule?
**A.** 0.985

**Q.** And the normalized growth (locus YIL066C, strain RNR3, hits give low values)?
**A.** 0.964

**Q.** And the normalized growth (locus YIL073C, strain SPO22, hits give low values)?
**A.** 0.873

**Q.** What about the normalized growth (locus YIL125W, strain kgd1, hits give low values) of the same molecule?
**A.** 0.959

**Q.** And the normalized growth (locus YIR030C, strain dcg1, hits give low values)?
**A.** 0.993

**Q.** And the normalized growth (locus YJL095W, strain BCK1, hits give low values)?
**A.** 0.991

**Q.** What about the normalized growth (locus YJL134W, strain LCB3, hits give low values) of the same molecule?
**A.** 0.998

**Q.** And the normalized growth (locus YJL168C, strain set2, hits give low values)?
**A.** 0.993

**Q.** And the normalized growth (locus YJL187C, strain SWE1 (second series), hits give low values)?
**A.** 0.952

**Q.** And the normalized growth (locus YJR043C, strain POL32, hits give low values)?
**A.** 0.954

**Q.** And the normalized growth (locus YJR075W, strain HOC1, hits give low values)?
**A.** 0.983

**Q.** What about the normalized growth (locus YKL009W, strain mrt4, hits give low values) of the same molecule?
**A.** 0.943

**Q.** What about the normalized growth (locus YKL068W, hits give low values) of the same molecule?
**A.** 0.969

**Q.** What about the normalized growth (locus YKL085W, strain MDH1 (second series), hits give low values) of the same molecule?
**A.** 0.985

**Q.** What about the normalized growth (locus YKL085W, strain MDH1, hits give low values) of the same molecule?
**A.** 0.985

**Q.** What about the normalized growth (locus YKL190W, strain CNB1, hits give low values) of the same molecule?
**A.** 1.01

**Q.** And the normalized growth (locus YKR001C, strain vps1, hits give low values)?
**A.** 0.943

**Q.** And the normalized growth (locus YLR039C, strain RIC1, hits give low values)?
**A.** 0.96

**Q.** And the normalized growth (locus YLR058C, strain SHM2, hits give low values)?
**A.** 1

**Q.** What about the normalized growth (locus YLR102C, strain apc9, hits give low values) of the same molecule?
**A.** 0.988

**Q.** What about the normalized growth (locus YLR262C, strain YPT6, hits give low values) of the same molecule?
**A.** 0.989

**Q.** And the normalized growth (locus YLR268W, strain sec22, hits give low values)?
**A.** 0.902

**Q.** What about the normalized growth (locus YLR330W, strain CHS5, hits give low values) of the same molecule?
**A.** 0.983

**Q.** What about the normalized growth (locus YLR342W, strain FKS1 (second series), hits give low values) of the same molecule?
**A.** 0.944

**Q.** What about the normalized growth (locus YLR371W, strain rom2, hits give low values) of the same molecule?
**A.** 0.985

**Q.** And the normalized growth (locus YLR418C, strain cdc73, hits give low values)?
**A.** 0.928

**Q.** What about the normalized growth (locus YML016C, strain PPZ1, hits give low values) of the same molecule?
**A.** 1

**Q.** And the normalized growth (locus YML032C, strain rad52, hits give low values)?
**A.** 0.971

**Q.** What about the normalized growth (locus YML124C, strain tub3, hits give low values) of the same molecule?
**A.** 0.998

**Q.** What about the normalized growth (locus YMR078C, strain ctf18, hits give low values) of the same molecule?
**A.** 0.988

**Q.** And the normalized growth (locus YMR223W, strain ubp8, hits give low values)?
**A.** 0.99

**Q.** And the normalized growth (locus YMR263W, strain SAP30, hits give low values)?
**A.** 1.05

**Q.** And the normalized growth (locus YMR307W, strain GAS1, hits give low values)?
**A.** 0.998

**Q.** What about the normalized growth (locus YNL067W, strain RPL9B, hits give low values) of the same molecule?
**A.** 0.965

**Q.** And the normalized growth (locus YNL153C, strain GIM3, hits give low values)?
**A.** 0.969

**Q.** And the normalized growth (locus YNL233W, strain BNI4, hits give low values)?
**A.** 0.928

**Q.** What about the normalized growth (locus YNL250W, strain rad50, hits give low values) of the same molecule?
**A.** 0.89 (active)

**Q.** And the normalized growth (locus YNL271C, strain bni1, hits give low values)?
**A.** 0.993

**Q.** And the normalized growth (locus YNL298W, strain CLA4, hits give low values)?
**A.** 0.996

**Q.** And the normalized growth (locus YNL307C, strain MCK1, hits give low values)?
**A.** 0.975

**Q.** What about the normalized growth (locus YNR052C, strain pop2, hits give low values) of the same molecule?
**A.** 0.973

**Q.** What about the normalized growth (locus YOL012C, strain htz1) of the same molecule?
**A.** 1.07

**Q.** And the normalized growth (locus YOL147C, strain pex11, hits give low values)?
**A.** 0.97

**Q.** What about the normalized growth (locus YOR061W, strain CKA2, hits give low values) of the same molecule?
**A.** 0.98

**Q.** What about the normalized growth (locus YOR069W, strain VPS5, hits give low values) of the same molecule?
**A.** 0.999

**Q.** What about the normalized growth (locus YOR136W, strain idh2, hits give low values) of the same molecule?
**A.** 0.98

**Q.** And the normalized growth (locus YOR144C, strain elg1, hits give low values)?
**A.** 0.991

**Q.** And the normalized growth (locus YOR184W, strain ser1, hits give low values)?
**A.** 0.897

**Q.** What about the normalized growth (locus YOR316C, strain cot1, hits give low values) of the same molecule?
**A.** 0.991

**Q.** What about the normalized growth (locus YPL055C, strain LGE1, hits give low values) of the same molecule?
**A.** 0.941

**Q.** What about the normalized growth (locus YPR119W, strain clb2, hits give low values) of the same molecule?
**A.** 0.995

**Q.** What about the normalized growth (locus YPR141C, strain kar3, hits give low values) of the same molecule?
**A.** 1

**Q.** And the normalized growth (locus YPR163C, strain tif3, hits give low values)?
**A.** 0.992

**Q.** What about the normalized growth (locus YPR167C, strain met16, hits give low values) of the same molecule?
**A.** 0.991

**Q.** And the normalized growth (strain wtn01, hits give low values)?
**A.** 0.92
